Assay results published in the supplement of paper PMC6555819.

How the values were obtained:
Assay in all cases: PBM binding z-score (relative to random genomic background probes); higher = stronger binding; sequences stand for … in GC…GCGATTGACAGCGTAGAATGAAGG
[1] = system: FXR:RXRa (NR concentration 270 nM, RXRa partner concentration 90 nM)
Procedure, shortened: (§1)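 Probes were double-stranded and carried 34-nt variable regions with direct-repeat seeds, single-nucleotide variants, half-site ablations and random human genomic background sequences, printed on custom Agilent 4×180K protein-binding microarrays. Arrays were incubated 1 h with ligand-free nuclear receptor dimers in PBS pH 7.4, 2% milk, 0.02% Triton X-100, 1 mM DTT, 0.2 mg/mL BSA and 0.4 mg/ml salmon testes DNA. Antibodies against each partner (one per run) detected binding, and scanned fluorescence was regression-normalized. Binding z-scores use the random background probes as reference.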

[2] = system: LXRa:RXRa (NR concentration 270 nM, RXRa partner concentration 90 nM)
Procedure, shortened: as §1

[3] = system: LXRa homodimer (NR concentration 270 nM)
Procedure, shortened: as §1

[4] = system: LXRb:RXRa (NR concentration 270 nM, RXRa partner concentration 90 nM)
Procedure, shortened: as §1

[5] = system: LXRb homodimer (NR concentration 270 nM)
Procedure, shortened: as §1

[6] = system: PPARa:RXRa (NR concentration 270 nM, RXRa partner concentration 90 nM)
Procedure, shortened: as §1

[7] = system: PPARg:RXRa (NR concentration 180 nM, RXRa partner concentration 90 nM)
Procedure, shortened: as §1

[8] = system: PPARg:RXRa 270nM:90nM, anti-RXR (NR concentration 270 nM, RXRa partner concentration 90 nM)
Procedure, shortened: as §1

[9] = system: PPARg:RXRa 30nM:10nM, anti-RXR (NR concentration 30 nM, RXRa partner concentration 10 nM)
Procedure, shortened: as §1

[10] = system: PPARg:RXRa 90nM:30nM, anti-RXR (NR concentration 90 nM, RXRa partner concentration 30 nM)
Procedure, shortened: as §1

[11] = system: PPARg:RXRa DBDmut IVT, anti-RXR (DBD mutation: RXRa K156A/R161A, NR concentration 270 nM, RXRa partner concentration 90 nM)
Procedure, shortened: as §1

[12] = system: PPARg:RXRa IVT, anti-PPARg (NR concentration 270 nM, RXRa partner concentration 90 nM)
Procedure, shortened: as §1

[13] = system: PPARg DBDmut:RXRa IVT, anti-PPARg (DBD mutation: PPARg1 K132A/R137A, NR concentration 270 nM, RXRa partner concentration 90 nM)
Procedure, shortened: as §1

[14] = system: PPARg DBDmut IVT, anti-PPARg (DBD mutation: PPARg1 K132A/R137A, NR concentration 270 nM)
Procedure, shortened: as §1

[15] = system: PPARg homodimer (NR concentration 180 nM)
Procedure, shortened: as §1

[16] = system: PXR:RXRa (NR concentration 270 nM, RXRa partner concentration 90 nM)
Procedure, shortened: as §1

[17] = system: PXR homodimer (NR concentration 270 nM)
Procedure, shortened: as §1

[18] = system: RARa:RXR (NR concentration 270 nM, RXRa partner concentration 90 nM)
Procedure, shortened: as §1

[19] = system: RARa homodimer (NR concentration 270 nM)
Procedure, shortened: as §1

[20] = system: RARb:RXRa (NR concentration 270 nM, RXRa partner concentration 90 nM)
Procedure, shortened: as §1

| Sequence | PBM binding z-score [1] | PBM binding z-score [2] | PBM binding z-score [3] | PBM binding z-score [4] | PBM binding z-score [5] | PBM binding z-score [6] | PBM binding z-score [7] | PBM binding z-score [8] | PBM binding z-score [9] | PBM binding z-score [10] | PBM binding z-score [11] | PBM binding z-score [12] | PBM binding z-score [13] | PBM binding z-score [14] | PBM binding z-score [15] | PBM binding z-score [16] | PBM binding z-score [17] | PBM binding z-score [18] | PBM binding z-score [19] | PBM binding z-score [20] |
| --- | --- | --- | --- | --- | --- | --- | --- | --- | --- | --- | --- | --- | --- | --- | --- | --- | --- | --- | --- | --- |
| AGAACGAGGGCAATGACTTGATAGCACGGGTGGC | 0.827 | 0.481 | -0.243 | -0.0938 | -0.458 | 1.43 | 1.71 | 0.813 | 0.00433 | 0.55 | 3.17 | 2.49 | 0.669 | -0.215 | 0.348 | 0.345 | 0.000958 | 0.436 | -0.218 | 2.11 |
| ATCTATAGGTAAAGATAGTTCAGTGAATGCAAAT | 0.466 | 5.29 | 0.591 | 1.55 | 0.423 | 0.82 | 1.09 | 0.484 | 0.425 | 0.604 | 1.2 | 1.29 | 0.937 | 1.26 | 0.82 | 1.65 | 0.751 | 0.916 | 0.797 | 0.78 |
| GCTGCTAGGTCAGGTAGGTCAGCTAACGGGTACG | 2.1 | 1.72 | 0.0186 | 1.43 | -0.161 | 2.41 | 1.45 | 2.19 | -0.0602 | 1 | 3.3 | 3.37 | -0.274 | -0.592 | 1.34 | 1.65 | -0.0271 | 1.95 | -0.315 | 3.87 |
| CCGACTGGGGCAAAGGTTACCATACTCAGTACGA | 1.57 | 1.66 | 0.0551 | 2.1 | -0.895 | 5.49 | 11.2 | 9.84 | 8.71 | 11.5 | 4.37 | 6 | 0.389 | -0.153 | 1.16 | 2.32 | -0.304 | 3.94 | 0.0257 | 2.4 |
| CCTCGGAGGACAACAGGAAGTCAGAGCTGCCAGA | -0.229 | -0.454 | -0.458 | -0.667 | -0.823 | -0.671 | 0.123 | -0.726 | -1.03 | -1.13 | -0.28 | -0.806 | -1.35 | -1.22 | 0.0465 | -0.665 | -0.485 | -0.454 | 0.0942 | 0.863 |
| ACAGACAGGTCATGAAGGTAACTCAGGCTATCAT | 5.65 | 4.39 | 0.927 | 3.31 | 0.862 | 4.77 | 3.76 | 3.6 | 1.23 | 2.19 | 1.59 | 2.7 | 1.81 | 1.12 | 1.73 | 2.95 | 0.934 | 3.74 | 0.881 | 3.9 |
| TCTTCTAGGTCAACGATGGTCAGCTAATCTGCTA | 4 | 3.57 | 0.955 | 2.54 | 2.65 | 4.34 | 6.09 | 5.82 | 5.08 | 5.64 | 7.21 | 7.26 | 2.6 | 3.07 | 2.69 | 2.23 | 0.345 | 2.8 | 1.21 | 4.31 |
| GTACCAAGGTGAATAGGTCTTTGATGAGTAGGCG | 0.444 | 0.341 | -0.168 | 0.148 | -0.363 | 1.23 | 0.96 | 1.11 | 0.335 | 0.823 | 2.18 | 2.5 | 0.818 | 0.145 | 0.986 | 0.0831 | 0.119 | 0.721 | 0.436 | 1.36 |
| ACTAGCAGGCCCAGGGTCACTCAAGATTAGTCCG | 1.28 | 1.58 | -0.164 | 1.69 | -0.913 | 2.27 | 1.36 | 2.3 | 0.49 | 1.68 | -0.868 | 0.714 | -0.322 | -0.342 | 0.073 | 2.4 | 0.0496 | 2.75 | -0.377 | 2.27 |
| GATACAGGGTCACCTAGAGGCCAGAGTATGGAAA | 6.92 | 4.72 | -0.102 | 3.99 | -0.035 | 5.79 | 6.93 | 6.02 | 2.71 | 4.91 | 2.73 | 4.97 | 2.46 | 1.14 | 3.21 | 4.54 | 0.0767 | 6.04 | 0.306 | 4.56 |
| AGAACGAGGGCACGCTGAGTTGACAGCAGAGTAG | 0.953 | 0.796 | -0.526 | 0.312 | -1.2 | 2.46 | 2.25 | 1.73 | 0.191 | 0.731 | 3.94 | 3.77 | 1.38 | 0.377 | 0.462 | 1.46 | -0.0837 | 1.24 | -0.654 | 2.57 |
| CGTCCAAGGTCAATGGTAGGTCAGTGAAAGCATT | 6.69 | 5.38 | 2.66 | 4.27 | 0.432 | 5.14 | 3.76 | 4.73 | 1.28 | 3.54 | 3.32 | 3.95 | -0.0725 | -0.844 | 5.44 | 4.84 | 1.79 | 5.88 | 1.16 | 5.37 |
| TTTGCTAGGTCAACGATGGTCAGCTAATCTGCTA | 3.71 | 4.07 | 1.84 | 2.07 | -0.0738 | 3.59 | 3.4 | 3.77 | 1.38 | 2.86 | 4.45 | 5.11 | 0.599 | 0.434 | 0.874 | 1.46 | -0.501 | 2.15 | -0.298 | 4.13 |
| TCTTGTAGATCAGCAGGTTAAAAAAGCTGGCCAA | 0.198 | 0.216 | -0.0606 | 0.293 | -0.538 | 0.844 | -0.455 | 1.44 | 2.6 | 1.94 | 1.58 | 0.467 | -0.542 | 0.0495 | 0.159 | 0.148 | -0.197 | 0.613 | -0.11 | 0.0554 |
